Measured values: ChEMBL document CHEMBL1961873, “Compounds: GSK PKIS; Assays: Nanosyn kinase panel” (2012)

Key:
[1] = molecular target: Tyrosine-protein kinase SYK (Homo sapiens) (UniProt P43405); settings: at 1 µM
[2] = molecular target: T1, Tyrosine-protein kinase Tec (Homo sapiens) (UniProt P42680); settings: at 0.1 µM
T1 sequence (whole entry): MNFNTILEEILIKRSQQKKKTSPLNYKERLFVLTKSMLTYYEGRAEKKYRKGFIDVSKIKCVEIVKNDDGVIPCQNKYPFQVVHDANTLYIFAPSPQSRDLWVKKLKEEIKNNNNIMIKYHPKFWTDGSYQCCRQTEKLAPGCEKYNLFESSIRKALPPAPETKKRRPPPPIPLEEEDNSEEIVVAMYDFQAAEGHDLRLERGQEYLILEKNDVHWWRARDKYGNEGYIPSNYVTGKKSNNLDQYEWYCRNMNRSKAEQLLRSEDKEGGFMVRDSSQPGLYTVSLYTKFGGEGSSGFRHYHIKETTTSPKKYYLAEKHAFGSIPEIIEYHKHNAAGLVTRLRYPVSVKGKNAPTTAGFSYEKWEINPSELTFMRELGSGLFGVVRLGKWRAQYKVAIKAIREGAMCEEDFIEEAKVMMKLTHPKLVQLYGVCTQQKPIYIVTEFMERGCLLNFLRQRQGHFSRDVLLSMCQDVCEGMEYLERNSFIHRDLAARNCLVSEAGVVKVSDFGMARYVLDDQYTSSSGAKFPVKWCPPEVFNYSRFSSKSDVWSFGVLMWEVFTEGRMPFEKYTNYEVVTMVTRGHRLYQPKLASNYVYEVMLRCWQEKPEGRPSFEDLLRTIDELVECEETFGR

[3] = molecular target: T1, Tyrosine-protein kinase Tec (Homo sapiens); settings: at 1 µM
[4] = molecular target: Angiopoietin-1 receptor (Homo sapiens) (UniProt Q02763); settings: at 0.1 µM
Sequence of Angiopoietin-1 receptor (Homo sapiens) (Q02763 whole entry): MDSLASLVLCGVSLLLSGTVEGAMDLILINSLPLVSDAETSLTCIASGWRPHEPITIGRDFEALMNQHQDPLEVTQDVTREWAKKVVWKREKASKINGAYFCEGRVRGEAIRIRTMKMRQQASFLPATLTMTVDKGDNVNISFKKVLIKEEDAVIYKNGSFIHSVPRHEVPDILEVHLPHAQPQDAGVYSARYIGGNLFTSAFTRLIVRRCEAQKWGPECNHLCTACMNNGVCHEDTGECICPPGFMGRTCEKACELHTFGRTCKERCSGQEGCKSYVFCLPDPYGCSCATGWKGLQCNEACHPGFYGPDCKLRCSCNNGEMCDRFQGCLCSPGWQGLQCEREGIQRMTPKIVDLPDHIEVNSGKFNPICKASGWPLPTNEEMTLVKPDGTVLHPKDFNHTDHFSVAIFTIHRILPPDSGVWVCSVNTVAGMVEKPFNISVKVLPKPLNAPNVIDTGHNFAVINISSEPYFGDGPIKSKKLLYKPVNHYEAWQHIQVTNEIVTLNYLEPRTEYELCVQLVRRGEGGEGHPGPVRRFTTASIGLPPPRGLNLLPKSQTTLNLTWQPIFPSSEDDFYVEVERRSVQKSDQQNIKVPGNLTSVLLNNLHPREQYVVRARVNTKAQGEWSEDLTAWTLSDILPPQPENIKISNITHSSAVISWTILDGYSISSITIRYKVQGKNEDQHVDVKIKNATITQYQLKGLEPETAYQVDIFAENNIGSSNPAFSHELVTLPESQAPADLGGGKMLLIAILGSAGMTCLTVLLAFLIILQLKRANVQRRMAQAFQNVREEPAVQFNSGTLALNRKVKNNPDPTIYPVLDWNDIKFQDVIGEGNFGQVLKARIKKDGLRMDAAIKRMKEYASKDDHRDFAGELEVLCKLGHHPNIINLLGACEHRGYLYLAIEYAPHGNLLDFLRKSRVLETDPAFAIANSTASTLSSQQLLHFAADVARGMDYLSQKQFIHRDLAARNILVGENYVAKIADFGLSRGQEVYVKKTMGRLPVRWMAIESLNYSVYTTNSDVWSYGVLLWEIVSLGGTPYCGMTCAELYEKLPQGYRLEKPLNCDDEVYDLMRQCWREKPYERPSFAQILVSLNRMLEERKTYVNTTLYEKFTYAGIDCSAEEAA

[5] = molecular target: Angiopoietin-1 receptor (Homo sapiens) (UniProt Q02763); settings: at 1 µM
[6] = molecular target: T2, Non-receptor tyrosine-protein kinase TNK1 (Homo sapiens) (UniProt Q13470); settings: at 0.1 µM
T2 sequence (whole entry): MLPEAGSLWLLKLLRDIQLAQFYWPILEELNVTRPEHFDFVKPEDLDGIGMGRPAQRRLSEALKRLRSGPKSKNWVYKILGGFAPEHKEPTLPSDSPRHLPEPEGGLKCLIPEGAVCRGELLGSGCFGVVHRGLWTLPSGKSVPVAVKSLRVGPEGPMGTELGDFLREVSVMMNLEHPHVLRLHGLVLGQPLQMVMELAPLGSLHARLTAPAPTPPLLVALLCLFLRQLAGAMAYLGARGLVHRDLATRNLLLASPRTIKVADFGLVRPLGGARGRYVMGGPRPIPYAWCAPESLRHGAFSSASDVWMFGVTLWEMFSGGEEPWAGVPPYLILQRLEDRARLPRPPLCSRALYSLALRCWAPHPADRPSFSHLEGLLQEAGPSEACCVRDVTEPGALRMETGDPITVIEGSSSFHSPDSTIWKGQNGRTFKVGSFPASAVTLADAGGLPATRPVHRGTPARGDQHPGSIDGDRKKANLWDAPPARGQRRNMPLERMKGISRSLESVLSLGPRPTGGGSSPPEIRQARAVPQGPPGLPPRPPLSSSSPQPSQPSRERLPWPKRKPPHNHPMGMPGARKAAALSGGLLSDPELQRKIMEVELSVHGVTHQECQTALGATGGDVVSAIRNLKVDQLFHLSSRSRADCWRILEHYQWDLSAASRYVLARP

[7] = molecular target: T2, Non-receptor tyrosine-protein kinase TNK1 (Homo sapiens); settings: at 1 µM
[8] = molecular target: Activated CDC42 kinase 1 (Homo sapiens) (UniProt Q07912); settings: at 0.1 µM
Sequence of Activated CDC42 kinase 1 (Homo sapiens) (Q07912 whole entry, looked up): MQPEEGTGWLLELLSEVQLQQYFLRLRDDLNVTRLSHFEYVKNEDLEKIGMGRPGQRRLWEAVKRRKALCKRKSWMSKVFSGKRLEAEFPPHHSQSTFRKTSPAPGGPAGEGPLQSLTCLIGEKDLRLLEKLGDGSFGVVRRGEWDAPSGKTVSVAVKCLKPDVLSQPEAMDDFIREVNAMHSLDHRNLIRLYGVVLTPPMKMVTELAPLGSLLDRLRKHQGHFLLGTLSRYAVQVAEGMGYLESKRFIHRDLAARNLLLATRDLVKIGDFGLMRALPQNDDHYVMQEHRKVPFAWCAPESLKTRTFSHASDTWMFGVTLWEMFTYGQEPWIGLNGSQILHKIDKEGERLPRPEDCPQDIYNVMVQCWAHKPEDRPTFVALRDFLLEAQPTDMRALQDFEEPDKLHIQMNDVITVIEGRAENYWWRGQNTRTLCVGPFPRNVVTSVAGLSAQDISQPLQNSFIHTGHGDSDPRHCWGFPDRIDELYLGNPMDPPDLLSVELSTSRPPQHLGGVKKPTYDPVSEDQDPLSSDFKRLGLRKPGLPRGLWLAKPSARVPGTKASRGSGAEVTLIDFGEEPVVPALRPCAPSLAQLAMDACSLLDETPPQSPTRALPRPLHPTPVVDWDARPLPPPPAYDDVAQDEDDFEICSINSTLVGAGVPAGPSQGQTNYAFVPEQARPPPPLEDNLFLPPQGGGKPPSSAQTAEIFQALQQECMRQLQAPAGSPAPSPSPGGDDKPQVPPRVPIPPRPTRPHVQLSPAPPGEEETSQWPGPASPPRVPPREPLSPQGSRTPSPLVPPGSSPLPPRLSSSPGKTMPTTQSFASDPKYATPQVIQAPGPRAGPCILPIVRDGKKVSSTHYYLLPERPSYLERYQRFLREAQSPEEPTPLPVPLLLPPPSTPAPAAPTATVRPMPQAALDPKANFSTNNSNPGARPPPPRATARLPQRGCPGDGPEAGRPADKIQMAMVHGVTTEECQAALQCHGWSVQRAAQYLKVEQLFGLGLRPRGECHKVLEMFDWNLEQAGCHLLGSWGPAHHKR

[9] = molecular target: Activated CDC42 kinase 1 (Homo sapiens) (UniProt Q07912); settings: at 1 µM
[10] = molecular target: High affinity nerve growth factor receptor (Homo sapiens) (UniProt P04629); settings: at 0.1 µM
Sequence of High affinity nerve growth factor receptor (Homo sapiens) (P04629 33-796 limits assumed): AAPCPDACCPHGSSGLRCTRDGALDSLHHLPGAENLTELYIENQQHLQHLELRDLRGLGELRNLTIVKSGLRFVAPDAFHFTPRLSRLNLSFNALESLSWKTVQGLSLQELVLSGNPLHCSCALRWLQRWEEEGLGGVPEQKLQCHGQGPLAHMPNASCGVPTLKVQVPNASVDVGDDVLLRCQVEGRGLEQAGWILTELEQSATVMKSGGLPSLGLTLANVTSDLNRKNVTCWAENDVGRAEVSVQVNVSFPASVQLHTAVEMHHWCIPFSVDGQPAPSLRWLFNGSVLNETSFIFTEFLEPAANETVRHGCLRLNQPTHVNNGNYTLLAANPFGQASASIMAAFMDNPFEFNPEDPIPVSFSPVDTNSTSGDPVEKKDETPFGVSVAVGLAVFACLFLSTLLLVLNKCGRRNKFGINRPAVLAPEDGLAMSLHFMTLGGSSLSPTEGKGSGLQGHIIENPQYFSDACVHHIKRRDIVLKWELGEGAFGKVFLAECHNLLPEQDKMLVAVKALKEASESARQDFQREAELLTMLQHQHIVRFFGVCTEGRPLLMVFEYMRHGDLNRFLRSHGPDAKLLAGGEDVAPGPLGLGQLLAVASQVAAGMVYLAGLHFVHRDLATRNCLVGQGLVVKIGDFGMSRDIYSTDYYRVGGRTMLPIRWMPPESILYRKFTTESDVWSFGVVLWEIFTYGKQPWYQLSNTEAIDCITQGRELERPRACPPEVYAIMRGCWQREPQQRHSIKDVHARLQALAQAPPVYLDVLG

[11] = molecular target: High affinity nerve growth factor receptor (Homo sapiens) (UniProt P04629); settings: at 1 µM
[12] = molecular target: BDNF/NT-3 growth factors receptor (Homo sapiens) (UniProt Q16620); settings: at 0.1 µM
Sequence of BDNF/NT-3 growth factors receptor (Homo sapiens) (Q16620 32-822 limits assumed): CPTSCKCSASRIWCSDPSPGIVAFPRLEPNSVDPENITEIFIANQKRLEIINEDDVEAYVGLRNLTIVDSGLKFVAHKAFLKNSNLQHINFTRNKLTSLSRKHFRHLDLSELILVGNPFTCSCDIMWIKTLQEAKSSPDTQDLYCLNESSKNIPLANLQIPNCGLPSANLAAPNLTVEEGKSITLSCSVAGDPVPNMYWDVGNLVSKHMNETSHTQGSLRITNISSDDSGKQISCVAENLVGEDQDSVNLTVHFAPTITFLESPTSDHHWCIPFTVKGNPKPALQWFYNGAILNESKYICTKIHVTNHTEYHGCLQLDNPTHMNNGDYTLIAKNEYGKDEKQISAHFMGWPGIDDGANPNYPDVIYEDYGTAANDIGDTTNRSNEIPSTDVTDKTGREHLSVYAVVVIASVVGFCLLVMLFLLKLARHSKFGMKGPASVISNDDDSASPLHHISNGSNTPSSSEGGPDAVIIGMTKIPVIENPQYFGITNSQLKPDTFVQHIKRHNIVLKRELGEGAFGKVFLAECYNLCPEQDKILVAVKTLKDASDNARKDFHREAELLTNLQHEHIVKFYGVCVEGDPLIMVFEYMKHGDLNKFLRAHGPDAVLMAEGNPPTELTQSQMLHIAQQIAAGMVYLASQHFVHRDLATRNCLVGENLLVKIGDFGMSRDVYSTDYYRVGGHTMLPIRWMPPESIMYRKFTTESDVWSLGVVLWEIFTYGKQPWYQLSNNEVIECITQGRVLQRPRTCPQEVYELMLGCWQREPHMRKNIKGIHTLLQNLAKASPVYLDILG

[13] = molecular target: BDNF/NT-3 growth factors receptor (Homo sapiens) (UniProt Q16620); settings: at 1 µM
[14] = molecular target: NT-3 growth factor receptor (Homo sapiens) (UniProt Q16288); settings: at 0.1 µM
[15] = molecular target: NT-3 growth factor receptor (Homo sapiens) (UniProt Q16288); settings: at 1 µM
[16] = molecular target: T3, Tyrosine-protein kinase TXK (Homo sapiens) (UniProt P42681); settings: at 0.1 µM
T3 sequence (whole entry): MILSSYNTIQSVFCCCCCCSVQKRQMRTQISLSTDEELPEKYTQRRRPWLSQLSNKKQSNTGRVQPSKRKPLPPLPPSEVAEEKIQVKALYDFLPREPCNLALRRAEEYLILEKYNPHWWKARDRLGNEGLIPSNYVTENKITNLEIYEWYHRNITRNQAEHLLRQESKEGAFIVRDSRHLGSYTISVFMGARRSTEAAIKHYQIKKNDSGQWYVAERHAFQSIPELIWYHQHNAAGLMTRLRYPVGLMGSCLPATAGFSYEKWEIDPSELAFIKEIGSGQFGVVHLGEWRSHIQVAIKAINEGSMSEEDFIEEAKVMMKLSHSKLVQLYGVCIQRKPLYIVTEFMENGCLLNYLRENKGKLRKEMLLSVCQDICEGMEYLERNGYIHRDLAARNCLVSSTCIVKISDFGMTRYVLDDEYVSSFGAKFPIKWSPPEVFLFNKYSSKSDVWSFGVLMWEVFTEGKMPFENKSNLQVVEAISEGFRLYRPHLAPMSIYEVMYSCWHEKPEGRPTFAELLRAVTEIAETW

[17] = molecular target: T3, Tyrosine-protein kinase TXK (Homo sapiens); settings: at 1 µM
[18] = molecular target: Non-receptor tyrosine-protein kinase TYK2 (Homo sapiens) (UniProt P29597); settings: at 0.1 µM;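 also: each value is a mean of the inhibition readings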
Sequence of Non-receptor tyrosine-protein kinase TYK2 (Homo sapiens) (P29597 whole entry): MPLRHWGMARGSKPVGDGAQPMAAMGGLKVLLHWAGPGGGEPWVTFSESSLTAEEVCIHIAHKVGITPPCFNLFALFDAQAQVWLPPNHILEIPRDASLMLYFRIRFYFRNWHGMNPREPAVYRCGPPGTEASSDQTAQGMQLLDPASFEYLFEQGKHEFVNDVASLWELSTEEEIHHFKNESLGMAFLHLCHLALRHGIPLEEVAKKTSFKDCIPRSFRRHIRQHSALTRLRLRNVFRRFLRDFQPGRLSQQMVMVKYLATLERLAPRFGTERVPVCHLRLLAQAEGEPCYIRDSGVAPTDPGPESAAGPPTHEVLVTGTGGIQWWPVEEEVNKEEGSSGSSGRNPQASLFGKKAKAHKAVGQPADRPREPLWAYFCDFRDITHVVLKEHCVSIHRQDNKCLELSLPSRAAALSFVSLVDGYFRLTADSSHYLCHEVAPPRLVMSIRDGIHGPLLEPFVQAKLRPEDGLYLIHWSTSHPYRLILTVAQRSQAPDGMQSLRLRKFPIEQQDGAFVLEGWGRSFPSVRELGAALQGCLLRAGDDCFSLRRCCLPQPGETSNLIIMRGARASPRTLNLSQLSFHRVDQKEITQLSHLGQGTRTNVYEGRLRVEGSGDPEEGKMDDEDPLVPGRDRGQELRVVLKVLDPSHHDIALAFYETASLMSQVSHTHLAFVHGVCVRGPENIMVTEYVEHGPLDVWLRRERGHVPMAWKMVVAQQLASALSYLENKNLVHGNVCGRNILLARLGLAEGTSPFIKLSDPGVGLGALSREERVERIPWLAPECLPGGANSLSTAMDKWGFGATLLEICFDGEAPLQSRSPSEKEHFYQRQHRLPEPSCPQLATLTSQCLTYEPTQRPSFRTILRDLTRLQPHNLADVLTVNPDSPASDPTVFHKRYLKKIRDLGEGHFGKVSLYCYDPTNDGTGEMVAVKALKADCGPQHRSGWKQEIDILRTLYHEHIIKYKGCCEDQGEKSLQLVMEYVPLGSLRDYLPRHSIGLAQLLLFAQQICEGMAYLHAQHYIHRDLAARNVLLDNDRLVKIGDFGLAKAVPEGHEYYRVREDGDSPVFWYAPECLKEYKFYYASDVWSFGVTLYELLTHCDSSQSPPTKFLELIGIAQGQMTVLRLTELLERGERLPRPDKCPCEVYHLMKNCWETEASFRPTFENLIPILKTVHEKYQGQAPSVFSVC

[19] = molecular target: T4, Dual specificity protein kinase TTK (Homo sapiens) (UniProt P33981); settings: at 1 µM;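 also: reported figures are mean TTK inhibition at 1 µM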
T4 sequence (whole entry): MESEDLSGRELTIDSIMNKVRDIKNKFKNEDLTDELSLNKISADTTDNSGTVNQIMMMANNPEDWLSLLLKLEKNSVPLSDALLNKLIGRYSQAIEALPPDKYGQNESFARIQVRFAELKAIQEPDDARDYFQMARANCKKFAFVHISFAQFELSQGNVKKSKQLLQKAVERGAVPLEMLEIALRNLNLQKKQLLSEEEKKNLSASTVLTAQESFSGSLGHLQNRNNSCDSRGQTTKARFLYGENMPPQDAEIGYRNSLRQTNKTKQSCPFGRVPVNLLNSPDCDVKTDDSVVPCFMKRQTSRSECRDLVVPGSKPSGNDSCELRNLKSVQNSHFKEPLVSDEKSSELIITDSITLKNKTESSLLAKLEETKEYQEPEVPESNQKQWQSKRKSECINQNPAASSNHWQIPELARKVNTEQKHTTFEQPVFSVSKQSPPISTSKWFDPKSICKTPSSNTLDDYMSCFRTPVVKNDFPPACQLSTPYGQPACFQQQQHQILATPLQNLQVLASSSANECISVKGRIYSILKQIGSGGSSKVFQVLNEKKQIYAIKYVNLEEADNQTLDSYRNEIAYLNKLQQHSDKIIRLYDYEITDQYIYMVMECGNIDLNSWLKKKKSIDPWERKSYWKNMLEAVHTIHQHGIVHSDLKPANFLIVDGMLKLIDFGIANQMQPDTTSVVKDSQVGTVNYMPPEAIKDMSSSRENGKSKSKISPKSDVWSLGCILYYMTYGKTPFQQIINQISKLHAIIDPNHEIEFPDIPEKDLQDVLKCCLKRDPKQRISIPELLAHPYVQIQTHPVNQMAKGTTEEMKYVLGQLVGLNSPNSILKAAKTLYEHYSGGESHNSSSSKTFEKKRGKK

[20] = molecular target: T5, Aurora kinase A (Homo sapiens) (UniProt O14965); settings: at 0.1 µM;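 also: each reported value is a mean percent inhibition of Aurora-A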
T5 sequence (whole entry): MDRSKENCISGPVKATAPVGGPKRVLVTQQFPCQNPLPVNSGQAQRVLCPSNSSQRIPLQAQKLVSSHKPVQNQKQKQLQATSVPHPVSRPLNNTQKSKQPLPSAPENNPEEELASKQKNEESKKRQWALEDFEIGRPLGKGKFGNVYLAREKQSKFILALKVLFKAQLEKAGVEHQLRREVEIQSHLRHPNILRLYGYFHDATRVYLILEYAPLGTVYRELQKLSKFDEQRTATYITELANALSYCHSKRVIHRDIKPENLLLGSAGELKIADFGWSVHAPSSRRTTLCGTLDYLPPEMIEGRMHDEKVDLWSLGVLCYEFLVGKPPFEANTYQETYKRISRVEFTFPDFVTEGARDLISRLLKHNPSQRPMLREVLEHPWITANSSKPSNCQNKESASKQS

| Compound | inhibition [1] [%] | inhibition [2] [%] | inhibition [3] [%] | inhibition [4] [%] | inhibition [5] [%] | inhibition [6] [%] | inhibition [7] [%] | inhibition [8] [%] | inhibition [9] [%] | inhibition [10] [%] | inhibition [11] [%] | inhibition [12] [%] | inhibition [13] [%] | inhibition [14] [%] | inhibition [15] [%] | inhibition [16] [%] | inhibition [17] [%] | inhibition [18] [%] | inhibition [19] [%] | inhibition [20] [%] |
| --- | --- | --- | --- | --- | --- | --- | --- | --- | --- | --- | --- | --- | --- | --- | --- | --- | --- | --- | --- | --- |
| NS(=O)(=O)c1ccc(Nc2cc(-c3cccc(O)c3)n[nH]2)cc1 | -0.51 | 5.22 | 5.56 | 4.05 | 3.13 | 4.11 | 7.43 | 1.36 | 2.01 | 4.76 | 10.5 | 5.48 | 12.6 | 5.55 | 14.4 | 2.77 | 2.95 | -9.08 | 0.24 | 3.17 |
| CS(=O)(=O)Nc1cccc(-c2ccc3c(NC(=O)C4CC4)n[nH]c3c2)c1 | 0.89 | 2.55 | 3.97 | 1.52 | 7.04 | 2.45 | -6.75 | -0.85 | -2.06 | -1.92 | 2.02 | 0.05 | 0.23 | -0.22 | 5.08 | -1.12 | 2.67 | 0.85 | 5.01 | 2.68 |
| Nc1nccc(-c2c(-c3ccc(F)cc3)ncn2CCCN2CCOCC2)n1 | -0.03 | 3.86 | 3.98 | 8.3 | 8.42 | 1.92 | 5.56 | 0.21 | 1.33 | -0.29 | 2.15 | 1.18 | 6.6 | 0.23 | 4.59 | 3 | 3.47 | -3.95 | 6.61 | 3.86 |
| CCS(=O)(=O)c1ccc(OC)c(Nc2nccc(N(C)c3ccc4c(C)n[nH]c4c3)n2)c1 | -6.17 | 4.3 | 27 | 6.69 | 46.3 | 40 | 82.5 | 2.32 | 22.8 | 2.86 | 11.7 | 5.19 | 14.1 | 4.34 | 17.5 | 1.6 | 26.2 | -6.13 | 11.9 | 4.98 |
| CN(C)c1cc2c(Nc3ccc4c(cnn4Cc4ccccc4)c3)ncnc2cn1 | 0.09 | 3.97 | 9.92 | 2.74 | 5.29 | 3.66 | 14.7 | 0.72 | 1.68 | 1.75 | 1.97 | 1.16 | 0.6 | 2.13 | 1.66 | 3.19 | 4.31 | -2.71 | 6.41 | -1.73 |
| CCCN1CCCC(c2ccc(Nc3nc(Nc4cc(F)ccc4C(N)=O)c4cc[nH]c4n3)c(OC)c2)C1 (stereo not given) | 75.8 | 4.67 | 9.82 | 4 | 4.28 | 41.2 | 81 | 5.79 | 41.1 | 3.35 | 5.65 | 4.46 | 6.11 | 3.36 | 5.51 | 3.48 | 6.47 | -2.19 | 79.6 | 1.81 |
| CCn1c(-c2nonc2N)nc2ccc(F)cc21 | -1.93 | 6.29 | 3.97 | 2.7 | 1.79 | 7.71 | 9.97 | 1.53 | 3.08 | 2.92 | 2.84 | 4.03 | 4.23 | 3.74 | 4.75 | 1.94 | 0.47 | -3.66 | 11.6 | 3.17 |
| COc1cc2ncn(-c3cc(OCc4ccccc4S(C)(=O)=O)c(C#N)s3)c2cc1OC | -2.95 | 7.94 | 35.5 | 5.63 | 14.6 | 38.6 | 77.9 | 6.02 | 38 | 5.48 | 18.8 | 15 | 57.2 | 12.9 | 56.1 | 10.8 | 42.5 | -7.35 | 11.1 | 12.4 |
| CN(C)C(=O)O[C@H]1CN[C@H](C#Cc2cc3ncnc(Nc4ccc(OCc5cccc(F)c5)c(Cl)c4)c3s2)C1 | -0.76 | 3.98 | 6.52 | 2.98 | 5.32 | 1.02 | 12 | 1.42 | 1.79 | 2.9 | 0.1 | 1.92 | 2.03 | 1.38 | 2.78 | 2.86 | 4.84 | -7.95 | 6.07 | 1.25 |
| NC(=O)c1sc(-n2cnc3ccccc32)cc1OCc1ccccc1Br | -0.37 | 4.6 | 4.76 | 2 | 6.42 | 2.8 | 18.9 | 0.68 | 1.87 | 1.54 | 5.34 | 3.05 | 4.07 | 1.79 | 3.41 | 3.34 | 5.57 | -1.33 | 13 | 3.86 |
